Results from publication PMC3218832.

Experiments:
Test in all cases: protein binding microarray; high values mean tight binding
Details in all cases: dsDNA, one strand shown
[1] = target: RELARELA (p65 homodimer) (Homo sapiens, UniProt Q04206 1-307)
[2] = target: p50p50 homodimer (Homo sapiens, UniProt P19838 7-356)
[3] = target: T1, p52p52 homodimer (Homo sapiens, UniProt Q00653 4-332)
T1 sequence: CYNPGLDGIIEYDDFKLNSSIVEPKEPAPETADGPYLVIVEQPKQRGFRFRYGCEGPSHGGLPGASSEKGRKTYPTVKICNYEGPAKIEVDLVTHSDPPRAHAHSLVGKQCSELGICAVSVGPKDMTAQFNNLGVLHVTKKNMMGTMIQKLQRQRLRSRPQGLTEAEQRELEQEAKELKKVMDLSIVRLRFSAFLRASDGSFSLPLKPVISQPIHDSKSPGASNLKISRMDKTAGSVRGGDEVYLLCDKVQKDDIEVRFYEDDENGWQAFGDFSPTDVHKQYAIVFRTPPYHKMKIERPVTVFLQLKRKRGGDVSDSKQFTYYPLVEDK

[4] = target: RELA (p65) subunit of heterodimer;p50 subunit (Homo sapiens;Homo sapiens, UniProt Q04206;P19838 1-307;7-356)
[5] = target: RELA (p65) subunit of heterodimer;p52 subunit (Homo sapiens;Homo sapiens, UniProt Q04206;Q00653 1-307;4-332)
[6] = target: RELB subunit;p50 subunit (Homo sapiens;Homo sapiens, UniProt Q01201;P19838 120-401;7-356)
[7] = target: T2, RELB subunit;p52 subunit (Homo sapiens;Homo sapiens, UniProt Q01201;Q00653 120-401;4-332)
T2 sequence 1: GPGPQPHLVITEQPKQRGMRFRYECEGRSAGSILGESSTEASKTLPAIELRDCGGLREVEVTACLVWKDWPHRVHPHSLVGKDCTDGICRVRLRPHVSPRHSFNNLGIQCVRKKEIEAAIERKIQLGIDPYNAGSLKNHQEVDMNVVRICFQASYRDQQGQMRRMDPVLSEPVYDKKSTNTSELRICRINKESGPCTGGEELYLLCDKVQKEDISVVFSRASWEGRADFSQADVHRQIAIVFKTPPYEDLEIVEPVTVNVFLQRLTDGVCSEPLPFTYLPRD
T2 sequence 2: T1 sequence

[8] = target: C-Rel subunit;p50 subunit (Homo sapiens;Homo sapiens, UniProt Q04864;P19838 1-285;7-356)
[9] = target: T3, C-Rel subunit;p52 subunit (Homo sapiens;Homo sapiens, UniProt Q04864;Q00653 1-285;4-332)
T3 sequence 1: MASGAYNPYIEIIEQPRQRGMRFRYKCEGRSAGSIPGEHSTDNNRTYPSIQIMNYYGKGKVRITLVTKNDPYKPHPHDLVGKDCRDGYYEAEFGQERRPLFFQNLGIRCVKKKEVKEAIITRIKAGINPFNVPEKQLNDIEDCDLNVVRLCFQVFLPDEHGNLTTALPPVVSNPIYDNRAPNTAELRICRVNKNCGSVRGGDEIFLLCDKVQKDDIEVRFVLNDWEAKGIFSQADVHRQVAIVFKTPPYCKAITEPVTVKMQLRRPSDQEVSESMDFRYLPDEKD
T3 sequence 2: T1 sequence

RELA (p65) subunit of heterodimer;p50 subunit, sequence (Q04206 1-307, chain 1 of 2): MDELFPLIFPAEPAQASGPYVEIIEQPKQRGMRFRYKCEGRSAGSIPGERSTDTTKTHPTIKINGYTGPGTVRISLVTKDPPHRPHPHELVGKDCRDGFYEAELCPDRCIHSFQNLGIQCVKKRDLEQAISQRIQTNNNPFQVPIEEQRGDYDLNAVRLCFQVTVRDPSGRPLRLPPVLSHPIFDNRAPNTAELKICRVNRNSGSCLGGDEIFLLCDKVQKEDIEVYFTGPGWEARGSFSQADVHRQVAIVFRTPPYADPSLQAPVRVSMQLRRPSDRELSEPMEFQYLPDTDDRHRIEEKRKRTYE
RELA (p65) subunit of heterodimer;p50 subunit, sequence (P19838 7-356, chain 2 of 2): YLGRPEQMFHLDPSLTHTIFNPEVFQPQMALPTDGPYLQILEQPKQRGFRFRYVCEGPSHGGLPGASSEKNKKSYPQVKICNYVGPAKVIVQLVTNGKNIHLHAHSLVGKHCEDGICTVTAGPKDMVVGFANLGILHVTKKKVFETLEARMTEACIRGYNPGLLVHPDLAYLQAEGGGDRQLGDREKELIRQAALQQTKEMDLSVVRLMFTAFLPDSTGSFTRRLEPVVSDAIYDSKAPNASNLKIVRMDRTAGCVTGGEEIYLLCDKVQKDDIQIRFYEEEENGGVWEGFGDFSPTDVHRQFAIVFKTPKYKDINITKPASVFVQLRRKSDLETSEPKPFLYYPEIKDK
RELARELA (p65 homodimer), sequence (Q04206 1-307): as the sequence (Q04206 1-307, chain 1 of 2) above
p50p50 homodimer, sequence (P19838 7-356): as the sequence (P19838 7-356, chain 2 of 2) above

Sequence	binding signal [1] [z-score]	binding signal [2] [z-score]	binding signal [3] [z-score]	binding signal [4] [z-score]	binding signal [5] [z-score]	binding signal [6] [z-score]	binding signal [7] [z-score]	binding signal [8] [z-score]	binding signal [9] [z-score]
GGGATGGCCCC	-0.135	0.31	1.6	0.79	1.15	0.678	0.614	0.492	0.746
CAGAACCTCCT	-0.658	-1.31	-0.791	-0.921	-0.938	-0.924	-0.944	-1.48	-0.853
CGGAAATTCCC	4.22	1.06	2.53	2.23	2.39	1.19	2.04	2.28	2.88
AGATTACCCCC	0.372	1.19	0.936	1.24	1.2	1.18	1.63	1.21	1.12
CAAGAAACCCT	-0.512	-0.321	-0.245	-0.525	-0.264	-0.492	-0.353	-0.467	-0.305
AAGTTGATCCC	-0.64	-0.815	-0.6	-0.903	-0.719	-0.688	-0.621	-1.07	-0.615
CGGTAGCCCCT	0.0258	0.991	0.543	0.402	0.598	0.503	0.728	0.38	0.45
GAAGTGCTCCT	-0.661	-1.67	-0.792	-0.918	-1.01	-1.33	-1.22	-1.67	-1
GGAAGAGCCCT	-0.298	-0.632	-0.649	-0.191	-0.503	-0.91	-0.727	-0.606	-0.318
CGAAGATCCCC	-0.0141	0.983	1.06	1.41	1.15	1.5	1.11	1.04	1.05
AAGAGGCTCCC	-0.428	-1.01	-0.505	-0.958	-0.845	-0.665	-0.714	-1.12	-0.72
GGGTGGGCCCT	0.392	-0.139	-0.133	-0.0704	-0.184	-0.392	-0.318	-0.304	0.357
AGATGCGCCCT	-0.621	-1.13	-0.603	-0.768	-0.721	-1.01	-0.804	-1.47	-0.758
AGAGTATTCCC	1.05	0.224	0.305	0.534	0.292	0.0188	0.0238	0.73	0.396
GAAAGAATCCT	-0.654	-1.19	-0.601	-1.12	-0.922	-0.95	-0.787	-1.22	-0.804
